Results: PubChem BioAssay (NCI)
The panel holds about 83,000 compounds, 20% with a hit somewhere; the sample as a whole holds those more often.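 Step 1: grow cells in 96-well plates. Step 2: add test compound at a single concentration. Step 3: incubate 48 h. Step 4: record percent growth.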 Unmarked numbers belong to inactive results. Activity calls are given as the source filed them.

System: HOP-62 NSCLC
Assay: NCI-60 one-dose screen, 48 h (100 = growth as untreated, 0 = no growth, -100 = all killed)
Details: 10 µM unless noted
Description: Growth inhibition of the HOP-62 human Non-Small Cell Lung tumor cell line is measured as a screen for anti-cancer activity. Cells are grown in 96 well plates and exposed to the test compound for 48 hours. Compounds are tested at a single concentration, which is 10^-5 M for most compounds. The reported endpoint is percent growth (GI% or GIPRCNT), where numbers from 0 - 100% represent growth inhibition, and numbers from -100% - 0 represent cell death. For example, a value of 40 represents 60% growth inhibition. A value of 0 means no net growth occurred over the course of the experiment. A value of -40 indicates 40% of cells at the beginning of the experiment died by the end of the experiment. A value of -100 means all cells are dead at the end of the experiment.
NCI-60 Human Tumor Cell Lines Screen was performed using the standard one-dose NCI protocol, which is described in more detail at https://dtp.cancer.gov/discovery_development/nci-60/default.htm.
Compounds with GIPRCNT values below 10 were considered active. Activity score was based on GIPRCNT using the following formula: […]
Score is 0 for GIPRCNT values of 100 or above, 50 for GIPRCNT values of 0, and 100 for GIPRCNT values of -100.

SMILES | growth
COc1cc(CNC(=O)Cc2ccccc2)ccc1OCc1cn(-c2ccc(F)cc2)nn1 | 104%
CCCSC1=NC2C(N(CC)C(=O)N2CC)N1/N=C/C=C/c1ccccc1[N+](=O)[O-] (stereo not given) | 49.8%
COc1cc2cc3c(=O)n4c(cc5cc(OC)ncc54)c(=O)n3c2cn1 | 95.3%
CCOc1cc(Cl)c(C(C)NC(=O)c2cccc(OC)c2)cc1OCC (stereo not given) | -11.2% (active)
COc1ccc(C(O)(CCC(C)C)C(CN2CCOCC2)c2ccc(Cl)cc2)cc1 (stereo not given) | 63.6%
C[n+]1c2ccccc2nc2ccc(NCCO)cc21 | 98.1%
CN1CCN(Cc2ccc(C(=O)Nc3cncc(C#Cc4cnc5cccnn45)c3)cc2C(F)(F)F)CC1 | 70.9%
Cn1c(/C=C(\C#N)c2cccc(C(F)(F)F)c2)nc2c(N3CCOCC3)nc(Cl)nc21 | 34.1%
FC(F)(F)c1cccc(Nc2nc(-c3ccccc3)nc3ncccc23)c1 | 84.5%
COc1ccc2[nH]c(O)c(N=NC(=O)c3oc4ccccc4c3C)c2c1 | -24.1% (active)
CN1C(=O)N(C)C2C1NN=c1s/c(=C\c3c[nH]c4ccccc34)c(=O)n12 (stereo not given) | 49.2%
Cn1cc(-c2ccc3ncc(-c4ccc(CC(=O)Nc5cc(C(C)(C)C)no5)cc4)nc3c2)cn1 | 42.5%
O=C1/C(=C/c2ccc(O)cc2)COc2ccc(O)c(O)c21 | 51.5%
COc1cc(/C=C2\Oc3cc(OCCCN4CCCC4)ccc3C2=O)cc(OC)c1 | 91.5%
NCCCNc1nc2ccccc2c2c(=O)c3cc(F)ccc3sc12 | 32.8%
CCC1=C[C@]2(C3CC(=O)N(c4ccccc4)C3=O)CC(C(C)(C)C)C[C@@H]2[C@@H]2C(=O)N(c3ccccc3)C(=O)[C@H]12 (stereo not given in full) | 82.1%
Cc1ccc2[nH]c(=O)cc(-n3nncc3Cn3c4ccccc4c4ccccc43)c2c1 | 93.4%
CC1=C(C(=O)OCC2CCN(C(=O)OC(C)(C)C)CC2)[C@@H](c2cccc(C#N)c2)C2=C(CC(C)(C)CC2=O)N1 | 65.8%
CCN1CCN(c2cc(C)c3cc(NC(=O)c4ccc(OC)c(OC)c4)ccc3n2)CC1 | 50.7%
COc1cc(/C=C2\CN(C)C/C(=C\c3cc(CN4CCCCC4)c(O)c(OC)c3)C2=O)cc(CN2CCCCC2)c1O | 65%

SMILES | growth
OC(CNC1CCCCC1)Cn1c2ccc(I)cc2c2cc(I)ccc21 (stereo not given) | 74.4%
Cc1c(C(=O)OCCO)cc(-c2ccc(Cl)cc2)n1-c1ccc(Cl)cc1Cl | 89.2%
O=C(c1ccccc1)N(CCc1ccc(Cl)cc1)C(=S)N(C(=O)c1ccccc1)c1ccccc1 | 118%
COC(=O)C1(C)CCC[C@]2(C)[C@H]3C[C@H]4C(C(C)C)=C[C@]3(CC[C@@H]12)[C@H]1[C@@H]4[C@@H](OCC#CCN2CCOCC2)CC[C@@H]1OCC#CCN1CCOCC1 (stereo not given in full) | 85.3%
N#Cc1c(N)nc2c(c1N)C(c1ccc(F)cc1)c1ccc(N)cc1O2 (stereo not given) | 113%
N#CC(C#N)=Cc1c(-c2ccccc2)[nH]c2ccccc12 | 35.6%
O=C(/C=C/c1ccc(C(F)(F)F)cc1)c1ccc(Nc2nc(NCCO)nc(Nc3ccc(Cl)cc3)n2)cc1 | 53.2%
Cc1ccc(Nc2nc(N)c3ccccc3n2)cc1Cl | 89%
Cc1ccc(Cn2c(N3CCC(C(=O)NCc4cccs4)CC3)nc3ccccc32)cc1 | 85%
CCOC(=O)c1c2c(c(C)n1Cc1ccc(OC)cc1)-c1oncc1CC2 | 62%
O=C(NCCCN1CCC(N2CCCCC2)CC1)C1=Cc2cc(Br)ccc2OC1 | 87.9%
Nc1ccccc1-c1ccc(-c2ccc(Cl)cc2)c2c1[nH]c1ccccc12 | 79.5%
C=C1C(=O)O[C@H]2[C@H]1CC/C(COC(=O)/C=C\C(=O)O)=C\CC[C@@]1(C)O[C@@H]21 | 99.2%
COc1ccc(C(=O)C2CC2c2ccc(Cl)cc2)cc1 (stereo not given) | 115%
O=c1oc2ccc(Br)cc2c(=O)n1-c1ccc(I)cc1F | 1.91% (active)
O=Cc1c(OCc2cnnn2CC(=O)Nc2ccc(Cl)cc2)ccc2ccccc12 | 101%
Nc1nonc1-n1nncc1-c1cccnc1 | 110%
O=C1N=c2ccccc2=C1c1sc(=Nc2ccccc2)n(Nc2ccccc2)c1O | 100%
CCOc1cccc(/C=N\Nc2nc(=O)cc(C(=O)OC)s2)c1O | 85.6%
O=c1c2cc(F)ccc2sc2c(NCCCNCCO)nc3ccc(Cl)cc3c12 | 61%
